FLuc counter – inhibits or activates purified firefly luciferase, miR-21 counter-screen | P08659 | purified FLuc, Km substrates, luminescence inhibition | Potency, µM (doses to about 57.5 µM), for inactives: at the highest dose activity change, negative = inhibition, hits mostly inhibitors | actives 6.9% (n = 360,000);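 note: plate controls were vehicle for no effect and reference inhibitor for full effect; nearly all actives have a fitted effect of over 55% in size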
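Purified P. pyralis luciferase, 10 nM final, with Km-level 10 uM D-luciferin and 10 uM ATP in 50 mM Tris acetate pH 7.5, 10 mM Mg acetate, 0.01% Tween-20, 0.05% BSA; 6-point qHTS titration about 60 µM downward; luminescence read.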
ELG1 genotox – genotoxicity induction in ELG1-luciferase HEK293T cells | HEK293T ELG1-luciferase reporter, luminescence, 16 h | Potency, µM (doses to about 46 µM), inactives show at the top dose activity change, positive = activation, most hits filed as activators | actives 1.3% (n = 330,000); note: % of control where 0% means no effect; nearly all actives have a fitted effect of over 60% in size
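16 hr compound incubation (37 °C, 5% CO2) of HEK293T cells carrying luciferase-tagged ELG1; luciferase then measured by ONE-Glo luminescence after 30 min at RT.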
NPC1 prom act – NPC1 promoter activation; actives 2.4% (n = 320,000); AID 485313; Huh7 NPC1 promoter luciferase reporter, 24 h; Potency, µM (highest dose often 9.22 µM), without a hit: at the top dose activation, hits mostly activators; note: % of control where 0% means no effect; nearly all actives have a fitted effect of over 60% in size
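In 1536-well qHTS, Huh7 cells harboring an NPC1 promoter–luciferase construct received compound for 24 h; activation was quantified by luminescence following luciferase reagent addition.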
Rab9 promoter act – activates the Rab9 promoter; Huh7 Rab9 promoter-luciferase reporter, luminescence, 24 h; Potency, µM (highest dose often 9.22 µM), inactives show top-dose activation, negative = inhibition, most hits filed as activators; actives 2.8% (n = 320,000); note: % of control where 0% means no effect; nearly all actives have a fitted effect of over 60% in size
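Luminescence read-out: Huh7 cells stably expressing Rab9-luciferase, treated 24 h with compound at 37 °C, then lysed with luciferase reagent for 10 min at ambient before reading.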
SMN2 splice enh – enhancers of SMN2 splice variant expression; HEK293 SMN2-luciferase splicing reporter, luminescence, 30-36 h; Potency, µM (titrated, usually from 46.1 µM), inactives show at the top dose activity change, positive = activation, usual class: activators; actives 2.8% (n = 210,000); note: % of control where 0% means no effect; nearly all actives have a fitted effect of over 55% in size
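HEK293 cells carry an SMN2 […]–luciferase reporter in which exon 7 inclusion puts luciferase in frame. Cells were plated 10-12 h before compound addition, then incubated 30-36 h at 37C. ONE-Glo luminescence was read; sodium butyrate at 4.5 mM final served as control.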
ELG1 repair inh – ELG1-dependent DNA repair inhibition. AID 504467. actives 2.3% (n = 330,000). Potency, µM (top dose mostly 46.1 µM), for inactives: top-dose activity change, negative = inhibition, usual class: inhibitors. HEK293T ELG1-luciferase reporter, luminescence, 16 h; DNA damage induced by 5-fluorouridine; note: % is set by controls: 0 for no effect and ±100 for the full control effect; nearly all actives have a fitted effect of over 55% in size
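Cells (2,000 per well) received 5-fluorouridine plus test compound or DMSO and were incubated 16 hr at 37 °C, 5% CO2. Luciferase activity was read by luminescence 30 min after ONE-Glo addition; signal suppression marked inhibition of damage-induced ELG1 function.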
ELG1 FLuc counter – luciferase inhibition in cell-free luciferin readout for ELG1 hits; AID 624247; shares compounds with ELG1 repair inh; cell-free firefly luciferase luminescence counter-screen, ViewLux; Potency, µM (highest dose often 46.1 µM), for inactives: at the highest dose activity change, negative = inhibition, hits mostly inhibitors; actives 3% (n = 350); note: % is set by controls: 0 for no effect and ±100 for the full control effect
ELG1-Luc inh – inhibits ELG1-dependent DNA repair in HEK293T cells, confirmed; actives 68% (n = 670); shares compounds with ELG1 repair inh; HEK293T ELG1-luciferase levels, luminescence; cells co-treated with 5-fluorouridine; AID 624248; Potency, µM (titrated, usually from 46.1 µM), for the others: top-dose activity change, negative = inhibition, usual class: inhibitors; note: % is set by controls: 0 for no effect and ±100 for the full control effect; nearly all actives have a fitted effect of over 55% in size
ELG1-Luc MMS – inhibits ELG1-dependent repair under MMS stimulation in HEK293T cells | shares compounds with ELG1 repair inh | AID 624249 | Potency, µM (titrated, usually from 46.1 µM), without a hit: top-dose activity change, negative = inhibition, actives largely listed as inhibitors | HEK293T luciferase-tagged ELG1 level, MMS stimulated | actives 53% (n = 670); note: % is set by controls: 0 for no effect and ±100 for the full control effect; nearly all actives have a fitted effect of over 60% in size
ELG1 5-FU – confirmation of ELG1 repair inhibitors: viability with 5FU; shares compounds with ELG1 repair inh; cell viability with 5-FU, ELG1-dependent repair; Potency, µM (series often up to 46.1 µM), inactives show at the top dose activity change, negative = viability loss, hits mostly cytotoxic; 670 tested, under 10 active; AID 624250;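 note: ELG1-luc HEK293T cells cotreated with 5-fluorouridine at 10 µM final; viability measured 16 h after compound addition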
ELG1 MMS cell – confirmation of ELG1 repair inhibitors: viability with MMS; shares compounds with ELG1 repair inh; Cell viability with MMS, ELG1-dependent DNA repair; Potency, µM (highest dose often 46.1 µM), for inactives: at the highest dose activity change, negative = viability loss, actives largely listed as cytotoxic; actives 33% (n = 670); AID 624251;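 note: ELG1-luc HEK293T cells co-treated with 10 µM MMS; viability read 16 h after compound addition; % is set by controls: 0 for no effect and ±100 for the full control effect; nearly all actives have a fitted effect of over 60% in size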
Cell viab unstim – affects unstimulated cell viability, ELG1 hit counter-screen; Potency, µM (titrated, usually from 45.9 µM), inactives show top-dose activity change, negative = loss of viability, hits mostly cytotoxic; AID 624252; actives 8% (n = 900); shares compounds with ELG1 repair inh; cell viability counter-screen, unstimulated, luminescence;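 note: compound exposure lasted 16 hours before reading; % is set by controls: 0 for no effect and ±100 for the full control effect; nearly all actives have a fitted effect of over 55% in size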
FLuc biochem – counter-screen for ELG1 repair inhibitors: firefly luciferase inhibition | actives 10% (n = 350) | purified firefly luciferase, luminescence counter-screen | shares compounds with ELG1 repair inh | Potency, µM (top dose mostly 57.5 µM), inactives show at the highest dose activity, negative = inhibition, hits mostly inhibitors; note: % is set by controls: 0 for no effect and ±100 for the full control effect
Active calls of the source: *; ? = inconclusive; . = no result given; [ ] = another dose, or the depositor's remark. Most compounds without a hit are left out; they make up all but 9.2% or so of the library. Calls come from the whole dose curve; as a rule, active = well fitted curve in the direction sought with a large enough effect; inconclusive = small, poorly fitted or top-dose-only effect, or another doubt; inactive = no such curve, though single readings can be large; an effect the other way counts as inactive or inconclusive. Potency is the fitted concentration of half-maximal effect.

SMILES	FLuc counter	ELG1 genotox	NPC1 prom act	Rab9 promoter act	SMN2 splice enh	ELG1 repair inh	ELG1 FLuc counter	ELG1-Luc inh	ELG1-Luc MMS	ELG1 5-FU	ELG1 MMS cell	Cell viab unstim	FLuc biochem
CCOC(=O)c1cc(-c2cc(OC)c(OC)c(OC)c2)nc2c1c(=O)[nH]c(=O)n2Cc1ccccc1	2.0%	8.2µM*	-13.1%	-10.6%	?	12.7%	41.9%	.	.	.	.	?	-4.8%
Cc1ccc(C)c(-c2csc(Nc3ncccn3)n2)c1	-1.1%	6.8%	15.2%	8.2%[1.84 µM]	.	?	.	.	.	.	.	.	.
Fc1ccc(COc2ccc(Br)cc2CNCc2ccncc2)cc1	0.6%	-10.8%	-5.8%	0.6%	-7.7%	?	.	28.1µM*	?	-7.2%	?	?	.
CC1(C)Cc2c(c(N3CCOCC3)nc3sc(C(=O)N4CCCCC4)c(N)c23)CO1	-2.7%	3.5%	0.3%	0.2%	5.2%	0.206µM*	20.1%	0.445µM*	0.9%	?	-3.7%	-1.8%	-12.2%
CCN(CC(=O)Nc1c(C(=O)OC)[nH]c2ccc(C)cc12)c1ccc2c(c1)OCO2	-2.5%	-11.2%	2.1%	-5.7%	.	4.61µM*	.	7.05µM*	?	?	-0.7%	?	.
C[C@@H](N)/C(N)=N/O	.	.	.	.	-10.0%[9.22 µM]	.	.	.	.	.	.	.	.
COc1ccc(NC(=O)C2CCN(c3nc(C)nc4c3CCC4)CC2)cc1	20.9%	-7.4%	-16.1%	-15.3%	-55.8%	0.731µM*	-12.9%	?	5µM*	-6.1%	5µM*	?	25.1%
CCOC(=O)N1CCN(C(=O)c2cc(-c3ccncc3)nc3ccccc23)CC1	2.2%	-0.3%	-18.5%	-14.1%	.	?	.	.	.	.	.	.	.
CCOc1cccc(-c2nnc3sc(-c4cc(OC)c(OC)c(OC)c4)nn23)c1	3.6%	8.0%	0.4%	-4.7%	23.7%	3.26µM*	.	?	14.6%	3.6%	-2.5%	?	.
